From PubChem BioAssay AID1159580 (chemical genetic matrix, 2015)
Where “and” joins values, the source holds several entries; their conditions need not be identical. Identical values can stand only once. Among all 5,500 compounds or so, about 2,000 (36%) were called active. About 18% were inconclusive and are not listed. No stated cut-off is given here; in the data, active means normalized growth mostly below about 0.91 (no sharp cut-off); inconclusive means no clear call, values can overlap the other calls; inactive means mostly above about 0.92. Some of the results follow.

Assay: chemical genetic growth profiling, strain panel (AID 1159580);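 further: tested at 20 µM; growth read once vehicle control cultures reached saturation at 30 °C; 1 = growth at the plate median or of vehicle wells; lower values mean less growth of the strain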
Settings: S. cerevisiae deletion strains, growth OD

Measured: normalized growth

COC(C)(C)CCC[C@H](C)C/C=C/C(C)=C/C(=O)OC(C)C
inactive: locus YAL013W, strain DEP1, hits give low values 0.998 | locus YAL021C, strain ccr4, hits give low values 1.03 | locus YAL026C, strain drs2, hits give low values 1.01 | locus YAL030W, strain snc1, hits give low values 1.03 | locus YBL061C, strain skt5, hits give low values 1.02 | locus YBR009C, strain hhf1, hits give low values 1.01 | locus YBR021W, strain FUR4, hits give low values 0.985 | locus YBR023C, strain chs3, hits give low values 1.02 | locus YBR171W, strain sec66, hits give low values 1.02 | locus YBR229C, strain ROT2, hits give low values 1 | locus YBR231C, strain swc5, hits give low values 1 | locus YBR279W, strain paf1, hits give low values 1 | locus YCL011C, strain gbp2, hits give low values 1.02 | locus YCL016C, strain dcc1, hits give low values 1.01 | locus YCL029C, strain bik1, hits give low values 1.05 | locus YCL061C, strain MRC1, hits give low values 1.02 | locus YCL069W, strain vba3, hits give low values 1.03 | locus YCR088W, strain abp1, hits give low values 1.02 | locus YDL005C, strain med2, hits give low values 1 | locus YDL035C, strain GPR1, hits give low values 1 | locus YDL040C, strain nat1, hits give low values 1 | locus YDL074C, strain BRE1, hits give low values 0.998 | locus YDL101C, strain DUN1, hits give low values 1.01 | locus YDL134C, strain PPH21, hits give low values 1.01 | locus YDL185W, strain tfp1, hits give low values 1.01 | locus YDL192W, strain arf1, hits give low values 1.03 | locus YDR001C, strain nth1, hits give low values 1.02 | locus YDR069C, strain doa4, hits give low values 1.01 | locus YDR101C, strain arx1, hits give low values 1.02 | locus YDR137W, strain rgp1, hits give low values 1.09 | locus YDR150W, strain NUM1, hits give low values 0.994 | locus YDR159W, strain sac3, hits give low values 1.03 | locus YDR162C, strain NBP2, hits give low values 1 | locus YDR195W, strain ref2 0.99 | locus YDR297W, strain sur2, hits give low values 1.02 | locus YDR318W, strain mcm21, hits give low values 1.03 | locus YDR334W, strain swr1, hits give low values 1.02 | locus YDR335W, strain msn5, hits give low values 1.03 | locus YDR388W, hits give low values 1.02 | locus YDR392W, strain spt3, hits give low values 1.05 | locus YDR502C, strain sam2, hits give low values 1.03 | locus YEL003W, strain gim4, hits give low values 1.01 | locus YEL037C, strain rad23, hits give low values 1.01 | locus YEL061C, strain CIN8 (second series), hits give low values 1.02 | locus YEL061C, strain CIN8, hits give low values 0.999 | locus YER015W, strain faa2, hits give low values 1.01 | locus YER016W, strain bim1, hits give low values 1.02 | locus YER110C, hits give low values 1.03 | locus YER111C, strain swi4, hits give low values 1.01 | locus YER155C, strain BEM2 (second series), hits give low values 1.01 | locus YER155C, strain BEM2, hits give low values 0.99 | locus YER167W, strain BCK2, hits give low values 1.01 | locus YFR010W, strain ubp6, hits give low values 1 | locus YGL078C, strain dbp3, hits give low values 1.02 | locus YGL086W, strain mad1, hits give low values 1 | locus YGL167C, strain pmr1, hits give low values 1.02 | locus YGL173C, strain kem1, hits give low values 1.02 | locus YGL227W, strain vid30, hits give low values 1.05 | locus YGL240W, strain doc1, hits give low values 1.03 | locus YGL248W, strain PDE1, hits give low values 1.01 | locus YGL253W, strain hxk2, hits give low values 1 | locus YGR078C, strain PAC10, hits give low values 1.01 | locus YGR135W, strain pre9, hits give low values 1.04 | locus YGR229C, strain SMI1, hits give low values 1.03 | locus YGR252W, strain gcn5, hits give low values 1.06 | locus YHR013C, strain ard1, hits give low values 1.03 | locus YHR027C, strain rpn1, hits give low values 1 | locus YHR030C, strain SLT2, hits give low values 1 and 0.961 | locus YHR079C, strain IRE1 (second series), hits give low values 1.01 | locus YHR079C, strain IRE1, hits give low values 0.942 | locus YHR094C, strain hxt1, hits give low values 1.01 | locus YHR129C, strain ARP1, hits give low values 0.998 | locus YHR142W, strain chs7, hits give low values 0.979 | locus YHR200W, strain rpn10, hits give low values 1.02 | locus YIL066C, strain RNR3, hits give low values 1.01 | locus YIL073C, strain SPO22, hits give low values 1.08 | locus YIL125W, strain kgd1, hits give low values 1.01 | locus YIR030C, strain dcg1, hits give low values 1.03 | locus YJL092W, strain hpr5, hits give low values 1.03 | locus YJL095W, strain BCK1 (second series), hits give low values 1.02 | locus YJL095W, strain BCK1, hits give low values 1.03 and 0.955 | locus YJL115W, strain asf1, hits give low values 1.02 | locus YJL129C, strain trk1, hits give low values 0.942 | locus YJL134W, strain LCB3, hits give low values 1 | locus YJL154C, strain vps35, hits give low values 1.01 | locus YJL164C, strain tpk1, hits give low values 1 | locus YJL166W, strain qcr8, hits give low values 1.02 | locus YJL168C, strain set2, hits give low values 1.02 | locus YJL187C, strain SWE1 (second series), hits give low values 1.02 | locus YJR043C, strain POL32, hits give low values 1.01 | locus YJR066W, strain TOR1, hits give low values 0.892
